Test results reported in PubChem BioAssay (NCI).
Compounds without any hit were thinned out: in the full panel of roughly 83,000, 20% have a hit.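 The endpoint reported here, percent growth, reads 100 for growth as untreated, 0 for no net growth and -100 for all cells dead.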

Assays:
Assay in all cases: NCI-60 one-dose screen, 48 h (100 = growth as untreated, 0 = no growth, -100 = all killed)
Settings in all cases: 10 µM unless noted; active = growth percent below 10; inactive = the rest
NCI-H23 lung = system: NCI-H23 lung
NCI-H226 lung = system: NCI-H226 lung
NCI-H322M lung = system: NCI-H322M lung
HOP-62 NSCLC = system: HOP-62 NSCLC
NCI-H460 lung = system: NCI-H460 lung
HOP-92 NSCLC = system: HOP-92 NSCLC
NCI-H522 lung = system: NCI-H522 lung
A549/ATCC NSCLC = system: A549/ATCC NSCLC
786-0 renal = system: 786-0 renal
COLO 205 colon = system: COLO 205 colon
DU-145 prostate = system: DU-145 prostate
MALME-3M melanoma = system: MALME-3M melanoma
MDA-MB-231 breast = system: MDA-MB-231 breast
RXF 393 renal = system: RXF 393 renal
SF-268 CNS = system: SF-268 CNS
SF-295 CNS = system: SF-295 CNS
SF-539 CNS = system: SF-539 CNS
UACC-257 melanoma = system: UACC-257 melanoma
M14 melanoma = system: M14 melanoma
K-562 leukemia = system: K-562 leukemia

Measured: growth

COC12CC3C4=CCOC5CC(=O)N6c7ccccc7C1(CCN2C4)C6C53 (stereo not drawn)
inactive: NCI-H23 lung 102% | NCI-H226 lung 103% | NCI-H322M lung 109% | HOP-62 NSCLC 99.1% | NCI-H460 lung 109% | HOP-92 NSCLC 102% | NCI-H522 lung 89.9% | A549/ATCC NSCLC 91.2% | 786-0 renal 99.1% | COLO 205 colon 105% | DU-145 prostate 117% | MALME-3M melanoma 112% | MDA-MB-231 breast 106% | RXF 393 renal 129% | SF-268 CNS 111% | SF-295 CNS 111% | SF-539 CNS 100% | UACC-257 melanoma 84% | M14 melanoma 99.2%

O=[N+]([O-])c1cc(Br)c(O)c(Br)c1
inactive: NCI-H23 lung 101% | NCI-H226 lung 93.5% | NCI-H322M lung 105% | HOP-62 NSCLC 96.9% | NCI-H460 lung 107% | HOP-92 NSCLC 95.8% | NCI-H522 lung 92.7% | A549/ATCC NSCLC 98.9% | 786-0 renal 102% | COLO 205 colon 112% | K-562 leukemia 123% | MDA-MB-231 breast 103% | RXF 393 renal 90.2% | SF-295 CNS 100% | SF-539 CNS 108% | UACC-257 melanoma 95.4%

C=CCOC(=O)C(Br)CC (stereo not drawn)
inactive: NCI-H23 lung 99% | NCI-H226 lung 101% | NCI-H322M lung 108% | HOP-62 NSCLC 108% | NCI-H460 lung 104% | NCI-H522 lung 99.2% | A549/ATCC NSCLC 107% | 786-0 renal 106% | COLO 205 colon 103% | DU-145 prostate 108% | K-562 leukemia 107% | MALME-3M melanoma 99.9% | MDA-MB-231 breast 93.6% | RXF 393 renal 118% | SF-268 CNS 106% | SF-295 CNS 109% | SF-539 CNS 100% | UACC-257 melanoma 104%

NC(=O)Oc1cc(OC(N)=O)cc(N(CCCl)CCCl)c1
inactive: NCI-H23 lung 50% | NCI-H226 lung 79.5% | NCI-H322M lung 111% | HOP-62 NSCLC 58.5% | NCI-H460 lung 23.9% | HOP-92 NSCLC 75.9% | NCI-H522 lung 17.9% | A549/ATCC NSCLC 50.6% | 786-0 renal 28.6% | COLO 205 colon 86.8% | DU-145 prostate 34.3% | K-562 leukemia 55.2% | MALME-3M melanoma 80.6% | MDA-MB-231 breast 97.9% | SF-268 CNS 39.7% | SF-539 CNS 23.3% | UACC-257 melanoma 57.2% | M14 melanoma 49.4%

Cc1cc(N)ccc1N
inactive: NCI-H23 lung 105% | NCI-H226 lung 92% | NCI-H322M lung 95% | HOP-62 NSCLC 93.9% | NCI-H460 lung 106% | HOP-92 NSCLC 95.1% | NCI-H522 lung 106% | A549/ATCC NSCLC 98.2% | COLO 205 colon 120% | DU-145 prostate 115% | K-562 leukemia 105% | MALME-3M melanoma 105% | RXF 393 renal 103% | SF-268 CNS 103% | SF-295 CNS 108% | SF-539 CNS 95.8% | UACC-257 melanoma 97.2% | M14 melanoma 104%

CCOP(=O)(OCC)C(=O)N(CC)CC
inactive: NCI-H23 lung 105% | NCI-H226 lung 94.3% | NCI-H322M lung 105% | HOP-62 NSCLC 99.9% | NCI-H460 lung 103% | NCI-H522 lung 91.7% | A549/ATCC NSCLC 98.4% | 786-0 renal 98% | COLO 205 colon 118% | DU-145 prostate 107% | K-562 leukemia 121% | MALME-3M melanoma 108% | MDA-MB-231 breast 99.8% | RXF 393 renal 101% | SF-268 CNS 101% | SF-295 CNS 98.8% | SF-539 CNS 113% | UACC-257 melanoma 88.4% | M14 melanoma 101%

O=P1(N(CCCl)CCCl)NCCCO1 (stereo not drawn)
inactive: NCI-H23 lung 112% | NCI-H226 lung 101% | NCI-H322M lung 104% | HOP-62 NSCLC 105% | NCI-H460 lung 104% | HOP-92 NSCLC 131% | NCI-H522 lung 109% | 786-0 renal 104% | COLO 205 colon 116% | DU-145 prostate 124% | K-562 leukemia 104% | MALME-3M melanoma 96.5% | MDA-MB-231 breast 107% | RXF 393 renal 110% | SF-268 CNS 117% | SF-295 CNS 107% | SF-539 CNS 110% | UACC-257 melanoma 109% | M14 melanoma 101%

OCCNC1CCCCC1
inactive: NCI-H23 lung 108% | NCI-H226 lung 104% | NCI-H322M lung 113% | HOP-62 NSCLC 99.2% | NCI-H460 lung 105% | HOP-92 NSCLC 108% | A549/ATCC NSCLC 106% | COLO 205 colon 112% | DU-145 prostate 107% | K-562 leukemia 101% | MALME-3M melanoma 112% | MDA-MB-231 breast 114% | RXF 393 renal 118% | SF-268 CNS 102% | SF-295 CNS 111% | SF-539 CNS 103% | UACC-257 melanoma 112%

CCC(=O)C(CC(C)[N+](C)(C)C)(c1ccccc1)c1ccccc1 (stereo not drawn)
inactive: NCI-H23 lung 91.7% | NCI-H226 lung 87.8% | NCI-H322M lung 103% | HOP-62 NSCLC 91.6% | NCI-H460 lung 106% | HOP-92 NSCLC 103% | NCI-H522 lung 86.1% | A549/ATCC NSCLC 95.8% | 786-0 renal 92.9% | COLO 205 colon 85.8% | DU-145 prostate 112% | K-562 leukemia 103% | MALME-3M melanoma 106% | RXF 393 renal 104% | SF-268 CNS 103% | SF-295 CNS 95.3% | SF-539 CNS 96.6% | UACC-257 melanoma 94.7% | M14 melanoma 96.2%
